# Measured values reported in PubChem BioAssay AID2551 (National Center for Advancing Translational Sciences (NCATS), 2010).
# In all, about 310,000 compounds went through this assay and about 17,000 (5.5%) were called active. Roughly 11% stayed inconclusive and do not appear here. This is one part of a sample in which actives are shown more often than they occur. Values without a mark were called inactive. The call rests on the fitted dose curve; in most records, active means well fitted inhibition curve with a large enough effect; inconclusive means small, poorly fitted or top-dose-only effect, or effect the other way; inactive means no such curve, though single readings can be large or run the other way.
# Biological target: Nuclear receptor ROR-gamma (Mus musculus) (UniProt P51450)
# Sequence (P51450 whole entry, looked up): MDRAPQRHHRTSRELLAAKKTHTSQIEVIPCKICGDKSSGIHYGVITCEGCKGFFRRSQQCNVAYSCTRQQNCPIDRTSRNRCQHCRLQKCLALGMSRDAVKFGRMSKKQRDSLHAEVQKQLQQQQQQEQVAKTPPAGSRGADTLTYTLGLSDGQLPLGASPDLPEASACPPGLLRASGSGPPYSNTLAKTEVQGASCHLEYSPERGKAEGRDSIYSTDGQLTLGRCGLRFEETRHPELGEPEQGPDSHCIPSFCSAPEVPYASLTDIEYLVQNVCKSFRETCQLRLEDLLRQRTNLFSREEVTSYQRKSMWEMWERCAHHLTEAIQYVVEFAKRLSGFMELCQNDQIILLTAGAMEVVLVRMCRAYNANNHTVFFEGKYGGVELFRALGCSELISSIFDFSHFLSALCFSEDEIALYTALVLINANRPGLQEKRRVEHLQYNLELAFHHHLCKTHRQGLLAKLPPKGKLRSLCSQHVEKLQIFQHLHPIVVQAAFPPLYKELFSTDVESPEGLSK
# Assay: qHTS for inhibitors of ROR gamma transcriptional activity; further: nearly all actives have a fitted effect of over 60% in size
# Details: Drosophila S2 Gal4-RORgamma UAS-luciferase reporter, 20 h; series mostly up to 53.6 µM; activity change, negative = inhibition: at the top concentration
# Method in brief: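 Using a luciferase readout, inhibitors were identified by reduced reporter activity in Drosophila cells coexpressing a copper-inducible Gal4–ROR gamma fusion and UAS-driven Photinus luciferase, incubated 20 hr after 700 uM copper sulfate.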
# On the % scale 0 is the no-effect control and ±100 the full control effect; potency means the concentration at half of the fitted maximal effect.
SMILES,"activity change, negative = inhibition",Potency
O=C(N/N=C/c1sc(N2CCCCC2)nc1-c1cccs1)c1cccnc1,–,7.94 µM (active)
CCOc1cc(/C=C2\SC(N3CCCCC3)=NC2=O)ccc1O,18.1%,–
S=C(NCc1ccc(Cl)cc1)NC12CC3CC(CC(C3)C1)C2,–,2 µM (active)
C=CCN1C(=NC(=O)COc2ccccc2)SC2CS(=O)(=O)CC21 (stereo not given),-31.6%,–
CCC(C)c1ccc(NC(=S)NCc2ccccn2)cc1 (stereo not given),–,2.51 µM (active)
COc1cc(Cl)ccc1OCc1cc(C(=O)N2CC[C@@H]3CCCC[C@H]3C2)no1,11.1%,–
CC1COc2ccccc2N1C(=O)c1ccc(F)cc1 (stereo not given),24%,–
CCNC(=O)c1cnn(-c2ccccc2)c1-c1ccccc1,15.5%,–
CCCc1cc(=O)oc2cc(OCC(=O)Nc3ccc(CN4CCOCC4)cc3)c(Cl)cc12,-1.12%,–
COc1ccc(OC)c(CNC(=O)Cn2nc(C)c3c(C)n(-c4ccc(C)cc4)nc3c2=O)c1,33.3%,–
O=C(NCc1ccccc1)C(c1ccco1)N(C(=O)c1csnn1)c1ccccc1F (stereo not given),1.19%,–
O=C(CCc1ccccc1)NNC(=O)c1ccc(Br)cc1,-0.842%,–
COC(=O)c1ccc(N2CCOCC2)c(NC(=O)c2ccc3c(c2)OCCO3)c1,-23.4%,–
CN(Cc1ccccc1)C(=O)CCc1ccccc1,25.2%,–
CCOc1ccc(-c2nc(N)ncc2-c2ccccc2OC)c(O)c1,28.4%,–
CC(=O)Nc1ccc(NC(=O)CSc2nnnn2-c2ccccc2F)cc1,6.46%,–
COc1ccc(C2NC(=O)N(C)C(C)=C2[N+](=O)[O-])cc1 (stereo not given),-29.9%,–
O=C(Nc1ccncc1)Nc1ccc(F)cc1,-6.05%,–
C=CCc1ccccc1OCC(O)CN1CCN(CCO)CC1 (stereo not given),7.01%,–
COc1ccc(C(CNC(=O)COc2ccc([N+](=O)[O-])cc2)N2CCCCC2)cc1 (stereo not given),-1.04%,–
Cc1csc(=Nc2ccccc2)n1CCO,-7.52%,–
COc1ccc(-c2[nH]ncc2CN(C)Cc2c(C)n[nH]c2C)c(OC)c1,-1.1%,–
CC(=O)COc1ccc2c(-c3ccccc3)cc(=O)oc2c1,-5.52%,–
CC(=O)Nc1ccc(S(=O)(=O)N2CCC(C(=O)NC3CC3)CC2)cc1,-24.5%,–
CCCCCCCCn1c2c(c(=N)c3c1CCC3)CCCC2,–,0.708 µM (active)
CSCCC(NS(=O)(=O)c1ccccc1F)C(=O)N1CC=C(c2ccccc2)CC1 (stereo not given),15.2%,–
CCc1ccc(-c2cc(C)no2)cc1S(=O)(=O)NCCc1ccc(S(N)(=O)=O)cc1,25.5%,–
COc1ccc(C(=O)N/N=C(\C)CC(=O)Nc2ccc(Cl)cn2)cc1,–,5.01 µM (active)

SMILES,"activity change, negative = inhibition",Potency
CC(=O)Nc1cccc(Nc2nc(-c3cccs3)nc3ccccc23)c1,6.54%,–
CC(C)n1c(=O)[nH]c2cc(C(=O)Nc3ccccc3)ccc21,–,7.94 µM (active)
O=C(Nc1ccn(Cc2ccccc2)n1)c1n[nH]c([N+](=O)[O-])c1Cl,–,7.08 µM (active)
CC1Sc2ccc(S(=O)(=O)CCC(=O)NCc3ccccc3Cl)cc2NC1=O (stereo not given),10.1%,–
Cc1cccc(C(=O)N2CCCN(C(=O)c3cccc(C)c3)CC2)c1,14.8%,–
COc1ccc(-c2oc3ncnc(NCCCO)c3c2-c2ccc(OC)cc2)cc1,22.4%,–
O=C(CSc1ccc(-c2ccco2)nn1)Nc1cccc(F)c1,27.3%,–
Cc1ccc(NC(=O)CN(C)C(=O)COC(=O)C(C)(C)Oc2ccc(Cl)cc2)cc1,6.56%,–
O=C(CCn1nnc2ccccc21)OCC(=O)c1ccc([N+](=O)[O-])cc1,-28.8%,–
Cc1sc2ncn(CC(=O)NCCCC(=O)N3CCN(c4ccccc4F)CC3)c(=O)c2c1C,8.6%,–
Cc1cccc(CN2CCC(n3nccc3NC(=O)c3ccccc3C)CC2)n1,-24.1%,–
CCn1c(=N)n(CC(=O)c2cccc(OC)c2)c2ccccc21,–,6.31 µM (active)
O=C(Nc1cc(-c2nc3ncccc3o2)ccc1Cl)c1ccco1,-6.29%,–
N#Cc1ccc(CSc2ncccn2)cc1,-36.2% [at 1.91 µM],–
O=C(Cc1ccccc1)N1CCN(S(=O)(=O)c2ccc([N+](=O)[O-])cc2)CC1,29.6%,–
CC(C)c1ccc(S(=O)(=O)NC2CCCC2)cc1,24.5%,–
O=C1/C(=C/c2ccc3c(c2)OCO3)Oc2cc(OCC(=O)N3CC(O)C[C@H]3C(=O)O)ccc21 (stereo not given in full),-19.9%,–
CC1CC(C)CN(S(=O)(=O)c2cccc3nonc23)C1 (stereo not given),-6.89%,–
N=C1C(c2nc3ccccc3s2)=C(O)CN1NC(=O)c1ccc([N+](=O)[O-])cc1,–,2.82 µM (active)
CC1(C)Cc2c(sc3nc4n(c(=N)c23)CCCCC4)CO1,25.8%,–
COc1ccc(-n2c(-c3ccc(OC)c(OC)c3)n[nH]c2=S)cc1,–,11.2 µM (active)
COc1ccccc1N1CC(O)=C(c2nc3ccccc3s2)C1=N,-40.9%,–
Cc1nc(-c2ccc(Cl)cc2)sc1C(=O)NN,-2.42%,–
COc1cc2cc(C(=O)N/N=C/c3cccc(OC)c3OC)[nH]c2cc1OC,21.4%,–
Cn1cccc1/C=N/NC(=O)c1ccc(OC(F)(F)C(F)F)cc1,–,2 µM (active)
CCCC(=O)NC(C)C(c1cccs1)N1CCN(c2ccccc2)CC1 (stereo not given),-2.37%,–
CCCCC1(C(=O)OCC)NC(c2ccc(O)cc2)C2C(=O)N(c3ccccc3)C(=O)C21 (stereo not given),-1.09%,–
